The source of these data is PubChem BioAssay (Tox21).

SMILES strings stand for the structures. Records with an inconclusive call do not appear. Active and inactive are the calls of the source. Unless noted, calls come from the whole dose curve; as a rule, active = well fitted curve in the direction sought with a large enough effect in the repeat runs; inconclusive = weak or mixed curves; inactive = no such curve, though single readings can be large; an effect the other way counts as inactive or inconclusive.

Assay [1] concerns the target Aryl hydrocarbon receptor (Homo sapiens) (UniProt P35869). The experiment in a line: qHTS assay to identify small molecule that activate the aryl hydrocarbon receptor (AhR) signaling pathway (AID 743085).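 For activation: HG2L7.5c1 human HepG2 liver cells with stably integrated DRE-driven firefly reporter; series mostly up to about 70 µM.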 Note: nearly all actives have a fitted effect of over 15% in size. Note: potency is the fitted concentration of half-maximal effect. In a few lines: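 Luminescence (ONE-Glo) from a dioxin-responsive-element luciferase reporter in HG2L7.5c1 HepG2 cells after 24 hr compound exposure at 37C; viability measured by CellTiter-Fluor fluorescence beforehand.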

Assay [2] deals with Peroxisome proliferator-activated receptor gamma (Homo sapiens) (UniProt P37231). The assay is described as follows: qHTS assay to identify small molecule agonists of the peroxisome proliferator-activated receptor gamma (PPARg) signaling pathway (AID 743094; active = well fitted activation curve with a large enough effect in the signal ratio in the repeat runs, not every such curve was filed as active; the % refers to the signal ratio). The method, boiled down:
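Following 5 h plating at 37C, PPARg-bla HEK293H cells receive compound or DMSO for 17 h; fluorescence intensity is recorded after LiveBLAzer B/G loading for 1 h at room temperature.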
In general terms: qHTS replaces the single test concentration by a dilution series.

For assay [3] the target is unchanged. The experiment in a line: qHTS assay to identify small molecule antagonists of the peroxisome proliferator-activated receptor gamma (PPARg) signaling pathway (AID 743191; calls by dose curve; note: series mostly up to about 63 µM; nearly all actives have a fitted effect of over 30% in size). In a few lines: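 GeneBLAzer PPARg UAS-bla HEK293H cells carrying a UAS-driven beta-lactamase reporter were plated at 3000 cells/well, preincubated 5 h at 37C, then given compound for 17 h at 37C; LiveBLAzer B/G FRET substrate was read after 1 h at room temperature.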

Assay [4] is described as follows: qHTS assay for small molecule agonists of the antioxidant response element (ARE) signaling pathway - cell viability counter screen (AID 743203; calls by dose curve; note: nearly all actives have a fitted effect of over 55% in size). In a few lines:
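Compounds in DMSO were pinned onto ARE-bla HepG2 cells plated 5 hrs earlier at 2,000 cells/well. Sixteen hours later at 37C/5% CO2, CellTiter-Glo was added and luminescence measured after 30 min at room temperature.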

A short description of assay [5]: qHTS assay for small molecule activators of the heat shock response signaling pathway - cell viability counter screen (AID 743209). Note: nearly all actives have a fitted effect of over 50% in size. In a few lines: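 Counter screen for cytotoxicity in HeLa HSE-bla reporter cells. Treatment was 5 h at 37 C; viability was detected by luminescent ATP assay (CellTiter-Glo) in the same wells as the beta-lactamase read.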
The nature of assay [6]: qHTS assay for small molecule activators of the heat shock response signaling pathway (AID 743210; active = well fitted activation curve with a large enough effect in the signal ratio in the repeat runs, with a control signal flat, not every such curve was filed as active; the % refers to the signal ratio;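 note: HeLa cells with beta-lactamase reporter driven by heat shock elements; series mostly up to about 63 µM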). The method, boiled down:
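Reporter gene assay: HeLa cells stably bearing an HSE-bla construct, compound treatment 5 h at 37 C, LiveBLAzer substrate 2.5 h at RT, fluorescence intensity.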

Assay [7] in a line: qHTS assay to identify small molecule agonists of the peroxisome proliferator-activated receptor delta (PPARd) signaling pathway - cell viability counter screen (AID 743211). Note: nearly all actives have a fitted effect of over 55% in size. The method, boiled down: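 Viability was measured as CellTiter-Glo luminescence (30 min, room temperature) in the same wells as the beta-lactamase readout. GeneBLAzer PPARd UAS-bla HEK293H cells received compound after 5 h plating and were incubated 17 h at 37 C.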

Assay [8] in a line: qHTS assay to identify small molecule that activate the aryl hydrocarbon receptor (AhR) signaling pathway - cell viability counter screen (AID 743086).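 Note: HepG2 liver cells carrying the AhR DRE luciferase reporter; series mostly up to about 70 µM; nearly all actives have a fitted effect of over 45% in size.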 In a few lines:
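HepG2-AhR-luc (HG2L7.5c1) cells, 4000/well, were preincubated 5 h at 37C, exposed to compound in qHTS format for 24 hr at 37C, then given CellTiter-Fluor for 30 min; viability was read as fluorescence in the reporter wells.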

The nature of assay [9]: qHTS assay to identify small molecule antagonists of the peroxisome proliferator-activated receptor gamma (PPARg) signaling pathway - cell viability counter screen (AID 743194). Note: nearly all actives have a fitted effect of over 55% in size. In a few lines:
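PPARg-UAS-bla HEK293H cells were plated, rested 5 h at 37 C, then treated with compounds plus rosiglitazone (50 nM final) for 17 h at 37 C; viability was then read by CellTiter-Glo luminescence after 30 min at room temperature.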

Assay [10] in a line: qHTS assay for small molecule agonists of the antioxidant response element (ARE) signaling pathway (AID 743202; active = well fitted activation curve with a large enough effect in the signal ratio in the repeat runs, not every such curve was filed as active; the % refers to the signal ratio; note: potency is the fitted concentration of half-maximal effect). In a few lines: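 Compounds delivered in DMSO to ARE-bla HepG2 cells (2,000 cells/well, pre-incubated 5 h) and left 16 h at 37 C. LiveBLAzer B/G FRET substrate then added for 2 h at RT before fluorescence reading.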

Chain of Aryl hydrocarbon receptor (Homo sapiens) (P35869 whole entry, looked up): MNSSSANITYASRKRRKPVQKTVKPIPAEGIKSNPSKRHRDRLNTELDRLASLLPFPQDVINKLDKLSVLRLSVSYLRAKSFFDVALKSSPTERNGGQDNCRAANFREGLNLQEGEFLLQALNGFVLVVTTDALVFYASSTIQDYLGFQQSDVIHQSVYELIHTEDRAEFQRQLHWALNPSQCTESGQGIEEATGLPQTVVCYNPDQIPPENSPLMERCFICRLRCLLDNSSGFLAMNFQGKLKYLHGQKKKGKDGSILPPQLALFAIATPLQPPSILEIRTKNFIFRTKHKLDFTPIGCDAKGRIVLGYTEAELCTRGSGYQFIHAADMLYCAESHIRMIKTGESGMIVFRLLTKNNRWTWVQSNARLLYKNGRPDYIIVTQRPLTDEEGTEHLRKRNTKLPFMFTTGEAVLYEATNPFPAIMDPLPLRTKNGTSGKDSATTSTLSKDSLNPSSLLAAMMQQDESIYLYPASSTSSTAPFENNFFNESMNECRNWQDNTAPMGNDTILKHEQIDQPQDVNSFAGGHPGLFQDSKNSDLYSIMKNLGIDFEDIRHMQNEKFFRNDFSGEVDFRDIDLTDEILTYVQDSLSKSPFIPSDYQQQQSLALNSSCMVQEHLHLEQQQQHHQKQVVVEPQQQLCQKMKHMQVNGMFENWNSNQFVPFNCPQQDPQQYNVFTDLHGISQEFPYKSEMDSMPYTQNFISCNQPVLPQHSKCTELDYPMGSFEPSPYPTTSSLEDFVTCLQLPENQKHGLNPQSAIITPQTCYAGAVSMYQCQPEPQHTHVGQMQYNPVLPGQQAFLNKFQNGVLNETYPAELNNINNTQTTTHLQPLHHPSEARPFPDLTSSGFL
Chain of Peroxisome proliferator-activated receptor gamma (Homo sapiens) (P37231 whole entry, looked up): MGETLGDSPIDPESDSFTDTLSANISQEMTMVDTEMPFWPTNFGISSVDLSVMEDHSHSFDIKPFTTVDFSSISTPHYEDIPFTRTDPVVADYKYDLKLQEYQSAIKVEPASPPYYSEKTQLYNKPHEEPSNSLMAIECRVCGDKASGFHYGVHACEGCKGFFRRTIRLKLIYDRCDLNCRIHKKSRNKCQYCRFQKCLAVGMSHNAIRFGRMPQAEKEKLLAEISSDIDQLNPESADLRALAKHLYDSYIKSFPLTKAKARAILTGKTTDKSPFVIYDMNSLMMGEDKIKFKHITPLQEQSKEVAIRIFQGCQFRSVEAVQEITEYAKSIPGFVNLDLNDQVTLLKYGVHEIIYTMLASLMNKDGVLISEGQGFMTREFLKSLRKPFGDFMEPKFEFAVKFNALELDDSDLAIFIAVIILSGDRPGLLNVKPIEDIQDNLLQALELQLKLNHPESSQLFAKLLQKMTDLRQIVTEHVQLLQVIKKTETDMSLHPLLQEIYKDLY

In the case of `CC(C)=CCCC(C)C=O` (stereo unspecified), the Potency entry in assay [1], in [2], in assay [3], in assay [4] and in assay [7] was “inactive” throughout. For the same compound, the compound was classed as inactive in [5] and in assay [6].

Turning to `O=C(O)c1ccccc1-n1cc(C(=O)O)c(=O)c2cc(Nc3c(F)cc(F)cc3Cl)c(Cl)cc21`, the Potency result in [1], in assay [2], in [3] and in assay [7] was “inactive” in each case. Also, the result in [5] and in assay [6] was inactive.

Regarding `CCOC(C)OCC`, the Potency result in assay [1], in assay [8], in assay [9], in assay [4] and in assay [7] was “inactive” each time. Further, in [5], the outcome was inactive.

Regarding `CCC[Si](OC)(OC)OC`, the Potency result in assay [1], in [8], in assay [10], in [4] and in [7] was “inactive” throughout. Moreover, the compound was classed as inactive in assay [5] and in assay [6].

With `O=[N+]([O-])c1cccc(I)c1`, the Potency entry in [1], in [2], in [3], in [9], in [10] and in assay [4] was “inactive” throughout. The Potency result in assay [7] was “inactive”. For the same compound, the compound was classed as inactive in assay [5] and in [6].

For `CCCC(=O)OCc1ccccc1`, the Potency entry in assay [1], in assay [2], in assay [3], in assay [9], in [4] and in [7] was “inactive” each time. In addition, the outcome in assay [5] and in assay [6] was inactive.

Consider `CC(C)CCCCCOC(=O)CS`, for which the Potency result in assay [1], in assay [2], in assay [3], in assay [9], in assay [4] and in assay [7] was “inactive” throughout. Also, the result in assay [5] and in [6] was inactive.

As to `Cc1cc(SC2=C(O)C[C@@](CCc3ccc(N)cc3)(C(C)C)OC2=O)c(C(C)(C)C)cc1CO`, the Potency result in assay [1], in [8], in assay [9], in assay [4] and in assay [7] was “inactive” each time. Further, the result in assay [5] and in assay [6] was inactive.

As to `O=c1[nH][nH]c2ccccc12`, in assay [1], the Potency is 62.3 µM (active). The Potency entry in assay [8], in assay [9], in assay [4] and in assay [7] was “inactive” in each case. Moreover, the result in [5] and in assay [6] was inactive.

Turning to `CCOC(OCC)OCC`, the Potency result in assay [1], in assay [2], in assay [3], in [9], in assay [4] and in assay [7] was “inactive” in each case. Besides, the compound was called inactive in assay [5] and in assay [6].

As for `C=C[Si](OCC)(OCC)OCC`, the Potency entry in assay [1], in assay [8], in assay [9], in assay [10], in assay [4] and in assay [7] was “inactive” in each case. Moreover, the outcome in assay [5] and in assay [6] was inactive.

For `C=C[Si]1(C)O[Si](C)(C=C)O[Si](C)(C=C)O[Si](C)(C=C)O1` (stereo unspecified), the Potency entry in assay [1], in assay [2], in assay [3], in assay [9], in assay [10] and in [4] was “inactive” throughout. For the same compound, the Potency result in assay [7] was “inactive”.

Regarding `CCCN(C1CCN(C(=O)C2CCNCC2)CC1)[C@@H]1CCc2ccc(OC)cc2C1`, the Potency result in [1], in [2], in [3] and in assay [9] was “inactive” in each case. The outcome in assay [5] and in assay [6] was inactive.

Regarding `CC(COc1ccccc1)NC(C)C(O)c1ccc(O)cc1` (stereo unspecified), the Potency result in assay [1], in assay [2], in assay [3], in assay [9], in assay [4] and in assay [7] was “inactive” each time. Moreover, in [5], the call was inactive.

Consider `CCOCCn1c(N2CCCN(C)CC2)nc2ccccc21`, for which the Potency entry in assay [1], in [8], in assay [10], in assay [4] and in [7] was “inactive” in each case. The result in assay [5] and in [6] was inactive.

Turning to `C/C(=C(\CCO)SS/C(CCO)=C(\C)N(C=O)Cc1cnc(C)nc1N)N(C=O)Cc1cnc(C)nc1N`, the Potency entry in assay [1], in assay [2], in assay [3], in [9], in [10] and in assay [7] was “inactive” each time. In addition, the compound was called inactive in [5] and in assay [6].

Take `CC1(C)[C@@H]2CC[C@]3(C2)[C@@H]1C(=O)CCC3(C)C`: the Potency result in assay [1], in assay [8], in assay [9], in assay [10] and in assay [7] was “inactive” throughout. Further, the outcome in assay [5] and in assay [6] was inactive.

As to `O=C(O)CCc1nc2ccccc2[nH]1`, the Potency result in [1], in assay [8], in assay [9], in assay [4] and in assay [7] was “inactive” each time. For the same compound, the result in assay [5] and in [6] was inactive.

Turning to `CCCC1CCOC(C)S1` (stereo unspecified), the Potency result in assay [1], in assay [2], in assay [3], in assay [9], in assay [4] and in assay [7] was “inactive” throughout. For the same compound, the result in assay [5] and in assay [6] was inactive.

Consider `C=CC(=O)OCCCCCCCCCC`, for which the Potency result in assay [1], in [2], in assay [3], in assay [9], in assay [4] and in assay [7] was “inactive” throughout. Moreover, the compound was classed as inactive in assay [5] and in assay [6].

Take `C=CCCC`: the Potency entry in assay [1], in [8], in assay [9], in assay [10], in [4] and in [7] was “inactive” each time. Besides, the call in [6] was inactive.

On to `NC(=O)c1ccccc1`, for which the Potency entry in assay [1], in [2], in assay [3], in assay [9], in assay [4] and in assay [7] was “inactive” in each case. For the same compound, the compound was called inactive in assay [5] and in assay [6].

For `O=C1c2ccccc2C(=O)C1c1ccc2cc(S(=O)(=O)O)cc(S(=O)(=O)O)c2n1`, the Potency entry in [1], in assay [2], in assay [9], in [4] and in assay [7] was “inactive” in each case. Also, the Potency in assay [10] is 5.25 µM (active). In addition, the call in [5] and in assay [6] was inactive.

Take `Nc1nc(Cl)nc2c1ncn2[C@H]1C[C@H](O)[C@@H](CO)O1`: the Potency result in [1], in assay [8], in assay [9], in assay [10], in assay [4] and in assay [7] was “inactive” each time. Besides, the call in [5] and in [6] was inactive.

`O=C(NC1CCN(CCc2c[nH]c3ccccc23)CC1)c1ccccc1`: in [1], the Potency is 29.8 µM (active). In addition, the Potency result in assay [8], in assay [9], in assay [4] and in assay [7] was “inactive” in each case. The compound was called inactive in [6].

In the case of `N#C[C@@H]1CC(F)(F)CN1C(=O)CNC1CC2CCC(C1)N2c1ncccn1` (stereo partly specified), the Potency entry in assay [1], in assay [2], in assay [3], in assay [9], in [10] and in [4] was “inactive” in each case. Also, the Potency entry in assay [7] is “inactive”. Also, in [5], the compound was classed as inactive.
